# Screening data deposited in PubChem by Broad Institute.
# TRPM1 prom inh: MITF TRPM1 promoter inhibition in SK-MEL-5 cells. SK-MEL-5 TRPM1 promoter luciferase, 24 h. inhibition, % at 12.5 µM. 330,000 tested, 0.83% active. AID 488899;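 active = mean inhibition across replicates of 60% or more, whatever share of single replicates reaches that level; inconclusive = some that reach 60%, reason not given; inactive = mean inhibition across replicates below 60%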
# NSD2 HMT inh: inhibitors of human histone methyltransferase NSD2. O96028. NSD2 peptide methylation, AlphaScreen, 120 min. inhibition, % at 12.5 µM. 310,000 tested, 0.54% active; in the data active = inhibition above about 50%
# N-glyco inh: blocks N-linked glycosylation in D54 reporter cells | 360,000 tested, 0.23% active | D54 ERlucT glycosylation luciferase reporter, 24 h; percent of 100 nM tunicamycin response | reporter increase, % at 12.5 µM;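 active = mean luciferase reporter signal, scaled so untreated is 0 and the glycosylation-blocking control 100, at or above a set limit in every replicate; inconclusive = mean reaches the limit but not every replicate does; inactive = mean below the limit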;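 also: luciferase carries N-glycosylation sites so blocking glycosylation raises the light; 0% = median of neutral control wells and 100% = median of 100 nM tunicamycin wells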
# MITF TRPM1 HTS: increases MITF-driven TRPM1 promoter luciferase signal. AID 588334. activation, % at 12.5 µM. 300,000 tested, 0.75% active. SK-MEL-5 TRPM1-promoter luciferase, 24 h; % of positive control, neutral wells = 0;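 active = mean activation of at least 80% with every replicate also reaching 80%; inconclusive = mean reaches 80% but some replicate falls short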;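 also: 0% = neutral control wells and 100% = parthenolide positive control wells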
# Wnt act: activates Wnt/beta-catenin signaling in a reporter cell assay; 300,000 tested, 1.2% active; activator, plate reader; activation, % at 9.35 µM; AID 743398; in the data active = activation above about 30%, passing the limit was not always enough; inconclusive = no clear call, values can overlap the other calls;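 also: 0% = neutral control wells and 100% = positive control wells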
# PfHsp90 yeast 2: growth inhibition of yeast expressing Plasmodium Hsp90; 310,000 tested, 0.32% active; S. cerevisiae expressing PfHsp90, BacTiter-Glo ATP, 48 h; yeast lacking PDR1 and PDR3 efflux regulators; inhibition, % at 9.4 µM; AID 504621;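 active = every replicate shows inhibition above about 80%, whatever the replicate mean, limit read from the data; inconclusive = mean inhibition reaches the set limit but some replicate falls short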;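 also: 0% = DMSO neutral controls and 100% = 20 µM radicicol positive controls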
# An asterisk follows results filed as active; ? = inconclusive; . = no result given. This is a sample that favours compounds with a hit; in the whole collection about 2.9% have one here.
SMILES,TRPM1 prom inh,NSD2 HMT inh,N-glyco inh,MITF TRPM1 HTS,Wnt act,PfHsp90 yeast 2
Cc1ccnc(NC(=O)c2ccc(S(=O)(=O)N3CCCCCC3)cc2)c1,-80,0,-9,84*,34*,40
O=C(Cc1c[nH]c2ccccc12)Nc1ccc(Nc2cccnc2)c(-c2cccc(Cl)c2)c1,.,.,.,.,-6,.
COc1ccc(-c2cc(C(=O)N3CCN(c4ccccc4F)CC3)c3ccccc3n2)c(OC)c1,21,-1,2,-19,0,104*
COc1ccc(/C=C2\COc3ccccc3C2=O)cc1OC,8,10,36*,-8,33*,14
O=C(O)c1ccc(N/N=C/c2c[nH]c3ccccc23)cc1,58,2,-21,-55,-1,-8
Cc1nc2ccccc2nc(=O)c1NNc1ccccc1,-85,1,9,102*,25,-18
Nc1c(C(=O)Nc2cccc(C(=O)O)c2)sc2nc3c(cc12)CCCC3,80*,3,-7,-80,-1,-33
O=C(NC(=S)Nc1ccc2nc[nH]c2c1)c1ccccc1,-98,9,4,102*,17,5
CCCCCCn1c(CN2CCN(C(=O)c3ccco3)CC2)nc2c1c(=O)n(C)c(=O)n2C,.,.,3,.,-4,-7
O=C(CCCN1C(=O)/C(=C\c2cccs2)SC1=S)Nc1ccc(C(=O)O)cc1,-1,13,3,2,-17,1
COc1ccc(S(=O)(=O)N2CCCc3nc(-c4ccccc4)ccc32)cc1,.,.,.,.,2,.
COC(=O)N1C[C@@H]2Oc3nccnc3O[C@@H]2C[C@@H]1c1ccccc1Br,.,.,.,.,1,.
O=[N+]([O-])c1ccc(O)c2cccnc12,2,-1,2,-2,-8,-7
Cc1ccc2c(c1)COc1c3ccc(C(=O)N[C@@H](C)CO)cc3nn1-2,-76,.,-5,77,18,4
COCC(=O)Nc1cc([N+](=O)[O-])ccc1C,2,-1,1,-1,.,-12
CC1CCc2c(sc(NC(=O)C3=COCCO3)c2C(N)=O)C1 (stereo not given),-65,0,-9,66,-2,-2
O=C(N=C1N=C2C=CC(Br)=CN2Cc2ccccc21)c1ccc([N+](=O)[O-])cc1[N+](=O)[O-],-34,-3,-3,39,56*,-17
Cc1ccc(C(=O)Nc2cc3ccccc3oc2=O)cc1,91*,-6,-22,-91,-10,0
O=C(Nc1ccc(OC(F)(F)F)cc1)c1n[nH]c(Cn2cncn2)n1,6,-1,2,.,81*,14
Cc1cccc(NC(=O)C2CCN(S(=O)(=O)c3cccc4nsnc34)CC2)n1,4,.,-1,-1,-11,7
CC(=Nc1ccc(C)cc1)c1sc2ccccc2c1O,-32,-1,-14,27,46*,-2
COC(=O)c1ccc(C)c(NC(=O)CN(c2cc(OC)ccc2OC)S(C)(=O)=O)c1,-7,4,74*,7,.,0
CCN(CC)CCN(C(=O)c1cc2c(ccc3ccccc32)oc1=O)c1nc2cc3c(cc2s1)OCCO3,75*,17,11,-73,18,-10
Cc1cc(NC(=O)c2cc(-c3cccs3)on2)no1,-20,0,2,12,-1,3
O=C1NC(Cc2ccccc2)C(=O)Nc2ccc(Br)cc21 (stereo not given),13,0,3,-10,-1,1
SMILES,TRPM1 prom inh,NSD2 HMT inh,N-glyco inh,MITF TRPM1 HTS,Wnt act,PfHsp90 yeast 2
O=C(OCC(=O)N1CCC(Cc2ccccc2)CC1)c1ccccc1NCCO,-12,-6,0,11,-4,11
O=C(O)c1cccnc1SCc1cn2cc(Cl)ccc2n1,0,3,-3,5,4,-25
Cc1cc(C)cc(N2C(=O)C=CC2=O)c1,51,-1,-4,-50,0,108*
Cc1cccc(-c2nnc(SCC(=O)Nc3ccc(OCc4ccccc4)cc3)n2Cc2ccco2)c1,.,3,.,.,.,.
Cn1c(C(=O)Nc2ccccc2)cc2sccc21,-29,-1,0,32,51*,11
O=C(Nc1ncc(Cc2ccccc2Cl)s1)C1CCCO1 (stereo not given),-73,2,-8,73,10,3
COC(=O)[C@]12C[C@H](CC(=O)NCc3ccc(OC)c(OC)c3)C(=O)N(CCc3ccc(OC)c(OC)c3)C1=C[C@H](C(C)(C)C)O[C@@H]2C,.,.,.,.,-2,.
Cc1ccc(C)c(NC(=S)NCc2cccn2C)c1,.,2,.,.,.,.
CC(NC(=S)NCCc1ccccc1)C(c1cccs1)N1CCN(Cc2ccccc2)CC1 (stereo not given),.,.,-10,.,-1,12
CC(C)c1ccc(OCc2nc(-c3ccccn3)no2)c(Br)c1,-76,-5,-9,79,76*,-51
O=C(CNC(=O)c1ccc(Cl)cc1)NNC(=O)c1ccc(Br)cc1,-6,0,0,5,55*,.
CCCn1nnc(NC(=O)c2ccc(Br)cc2)n1,-49,1,-2,57,-4,12
CC(C)(C)NC(=O)CSc1nc(-c2ccc(F)cc2)cs1,-70,-4,-7,71,38*,3
O=C(Nc1ccc(NC(=O)c2cccs2)cn1)c1ccccc1,-80,-2,-8,?,44*,13
CCOC(=O)C1=C(O)/C(=C/c2ccc(-c3ccccc3C(=O)O)o2)SC1=Nc1ccc(C)cc1,1,.,1,-1,0,3
Cc1ccc(C(=O)Nc2ccc3c(c2)CCC3)cc1,23,-1,-16,-19,0,7
O=[N+]([O-])c1ccc(-n2nnnc2-c2ccccc2)c([N+](=O)[O-])c1,98*,15,25,-97,-10,6
COc1ccccc1CN1CCCC(CNC(=O)c2cccc3ccccc23)C1 (stereo not given),5,2,-1,.,0,-22
COC(=O)C1=C(C)N(Cc2ccccc2C(F)(F)F)C(=NCc2cc(OC)c(OC)c(OC)c2)NC1c1ccccc1C(F)(F)F (stereo not given),.,.,.,.,-5,.
C=CCn1c(SCC(=O)Nc2ccc(S(N)(=O)=O)cc2)nnc1-c1cnccn1,0,-2,-1,0,0,-1
CC(=O)NC(c1ccccc1)c1cc(Cl)c2cccnc2c1O (stereo not given),23,-5,-11,.,-4,107*
Cc1ccc(Cl)cc1NC1=C/C(=N\S(=O)(=O)c2cccs2)c2ccccc2C1=O,90*,14,1,-89,5,11
CCC(C)NC(=O)Cn1nc(Cc2ccncc2)c2ccccc2c1=O (stereo not given),-5,-1,1,-7,2,5
C=CCSc1nnc2c(n1)OC(c1cccnc1)Nc1ccccc1-2 (stereo not given),-12,1,2,13,54*,-1
CCN1C/C(=C/c2cccc([N+](=O)[O-])c2)C(=O)/C(=C/c2cccc([N+](=O)[O-])c2)C1,92*,2,-23,-92,.,102*
Cn1c(=O)c2c(n(Cc3ccccc3)c1=O)NC(=O)C2CC(=O)NCc1cccc(Cl)c1 (stereo not given),6,0,1,-6,.,-10
O=Nc1c2cc3ccccc3[nH]c-2c2ccccc12,-15,0,-12,18,74*,.
COc1cc(NCc2ccccc2)c2ncn(C(C)C)c2c1,13,.,-1,-15,3,-13
